Data published in the supplement of paper PMC6555819.

Columns and labels:
Assay in all cases: PBM binding z-score (relative to random genomic background probes); higher = stronger binding; sequences stand for … in GC…GCGATTGACAGCGTAGAATGAAGG
[1] = system: PPARg:RXRa DBDmut IVT, anti-RXR (DBD mutation: RXRa K156A/R161A, NR concentration 270 nM, RXRa partner concentration 90 nM)
Summary of the method: (§1)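 Ligand-free nuclear receptor dimers were bound for 1 h to custom Agilent 4×180K protein-binding microarrays. Detection used antibodies against each partner (one per run). Binding z-scores rest on regression-normalized fluorescence, with random background probes as the reference.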

[2] = system: PPARg:RXRa IVT, anti-PPARg (NR concentration 270 nM, RXRa partner concentration 90 nM)
Summary of the method: as §1

[3] = system: PPARg DBDmut:RXRa IVT, anti-PPARg (DBD mutation: PPARg1 K132A/R137A, NR concentration 270 nM, RXRa partner concentration 90 nM)
Summary of the method: as §1

[4] = system: PPARg DBDmut IVT, anti-PPARg (DBD mutation: PPARg1 K132A/R137A, NR concentration 270 nM)
Summary of the method: as §1

[5] = system: PPARg homodimer (NR concentration 180 nM)
Summary of the method: as §1

[6] = system: PXR:RXRa (NR concentration 270 nM, RXRa partner concentration 90 nM)
Summary of the method: as §1

[7] = system: PXR homodimer (NR concentration 270 nM)
Summary of the method: as §1

[8] = system: RARa:RXR (NR concentration 270 nM, RXRa partner concentration 90 nM)
Summary of the method: as §1

[9] = system: RARa homodimer (NR concentration 270 nM)
Summary of the method: as §1

[10] = system: RARb:RXRa (NR concentration 270 nM, RXRa partner concentration 90 nM)
Summary of the method: as §1

Sequence | PBM binding z-score [1] | PBM binding z-score [2] | PBM binding z-score [3] | PBM binding z-score [4] | PBM binding z-score [5] | PBM binding z-score [6] | PBM binding z-score [7] | PBM binding z-score [8] | PBM binding z-score [9] | PBM binding z-score [10]
GGAACAAGGGCAAAGTTGATAGCATCTGTCGACG | 2.8 | 3.73 | 0.621 | -0.078 | 0.637 | 0.784 | 0.0632 | 0.948 | 0.248 | 2.42
AGAATGAGGATAAGATCAGGGAAACAGAATACAT | -0.0375 | -0.0536 | -0.123 | 0.538 | 0.327 | -0.171 | 0.272 | 0.067 | 0.354 | 0.0475
TCGAGTAGGTTAGTCGAGGCATTCAGCCAACATA | 1.97 | 1.28 | -0.938 | -0.136 | 0.168 | -0.24 | -0.481 | 0.0963 | -0.326 | -0.133
TCATATAGGTTAACAGGTGAAAGTCCGTAAGTTA | 5.79 | 5.64 | 2.16 | 1.92 | 1.58 | 1.46 | 0.372 | 1.93 | 1.1 | 2.08
CCTACTGGGCCAAAAAGGTCATAGATGCCGATAA | 3.18 | 4.3 | 0.551 | -0.44 | 3.27 | 4.51 | 1.73 | 5.33 | 1.49 | 3.98
ACTCGGAGGACAAAGCTCAGAGCTACGCCAGTGA | -0.219 | -0.357 | -0.787 | -1.32 | -1.15 | -0.902 | -0.759 | -1.14 | -0.639 | 0.77
GCTAGCAAGCCATTTGGGTCACTCAATGACGGGC | 0.501 | 1.28 | -0.713 | -0.878 | -0.494 | 0.0188 | -0.796 | 0.479 | -0.835 | 0.979
TAGACTAGGTCATTCAGGGGCCAGTATAGAAAGC | 6.24 | 6.36 | 3.24 | 2 | 2.65 | 2.21 | 0.176 | 3.32 | 0.508 | 3.64
CAAACTAGGACAAGAGGTCAAAGTCCGCTTCCCG | 5.17 | 5.25 | 1.06 | 0.504 | 3.1 | 5.45 | 2.97 | 5.92 | 0.963 | 4
ATATGTAGGTTAAGGGTCCTTCAGGTTGGTTCGC | 7.65 | 7.29 | 1.78 | 0.916 | 2.1 | 1.1 | 0.435 | 1.23 | 0.703 | 1.24
ACAGACAGGTGACTGAAGGTAACTCAGCTGGACG | 0.539 | 0.434 | 0.745 | -0.576 | -0.875 | -0.321 | -0.503 | 0.0913 | -0.597 | 0.563
CGAACTAGGTCAAGGAGAGTGAATCTCCGCACGC | 8.29 | 7.9 | 1.48 | 0.243 | 0.896 | 0.744 | -0.41 | 1.44 | -0.0147 | 3.74
CAAACTAGGTCAAAGGTCAATGTCGAGCCAACCA | 8.75 | 9.22 | 5.2 | 5.46 | 8.27 | 7.07 | 1.86 | 8.9 | 4.59 | 5.51
TCTTGTAGATCAATAGAGGTAAAGAAAGTGCGCT | 1.51 | 0.822 | 0.0443 | 0.312 | -0.815 | 0.573 | 0.0758 | 0.505 | -0.142 | -0.0126
CTCGAAAGGTCCTGCTCAGGTGAGTATACCAAAC | -0.108 | 0.189 | 0.172 | -0.54 | -0.47 | -0.11 | -0.684 | 0.631 | -0.103 | 1.06
TAGCCCAGGTCATTGGGCCAGTATAGTACGCATC | 1.36 | 3.68 | -0.318 | -0.214 | 1.51 | 2.71 | 0.0159 | 3.06 | -0.165 | 3.71
AGAATGAGGTTATACTTAGATCAGGGAAGAAAGT | 2.72 | 2.03 | 1.21 | 1 | 1.21 | 1.02 | 0.666 | 1.38 | 1.18 | 1.3
TCATATAGGTAAACAGGTGAAAGTACGTAAGTTA | 4.97 | 4.72 | 2.79 | 1.19 | 1.65 | 0.938 | 0.715 | 1.22 | 1.42 | 0.779
CGGACTGGGGCATAAGGTTACCATAAGCCAGCCC | 4.08 | 5.2 | 1.2 | 1.32 | 1.19 | 0.635 | -0.0559 | 1.48 | -0.515 | 1.78
AGCTCTAGGTAAAGTTCAGTGAAAGATCGATAGA | 2.67 | 1.47 | 0.472 | 0.107 | 0.759 | 1.27 | 1.19 | 0.896 | 0.442 | 2.67
TCTGCTAAGTCAGTTGGTCAGCTAACGAGCTGCC | 0.523 | 0.0659 | -0.684 | -0.363 | -1.05 | -0.607 | -0.707 | -0.273 | -1.36 | 0.0945
TCTATTAGTTGATTAGGGCAACCGTAACAGCGGA | 2.24 | 1.65 | 0.987 | 1.87 | 0.942 | 0.413 | 0.434 | 0.681 | 1.18 | 0.877
CCTTACGGGTGAAGGTTATAGCACGGGTGGTACG | 0.6 | 1.31 | -0.607 | -1.16 | 0.456 | 0.216 | -0.0716 | 0.732 | 0.409 | 1.31
